Data taken from PubChem BioAssay AID449749 (Broad Institute, 2010).
Hit rate of the full screen: of about 2,100 compounds, about 1,700 (81%) were called active. The set was probably picked from earlier hits. Some of the results follow. Results with a measured potency or affinity are listed apart. Inconclusive results are not listed. The rule behind the calls is not given here.

The molecules below were run against Replicative DNA helicase DnaB (Mycobacterium tuberculosis (strain ATCC 25618 / H37Rv)) (UniProt P9WMR3) (assay: DnaB intein splicing inhibitors, dose response, biochemical, M. tuberculosis H37Rv, cell-free fluorescence (AID 449749)). Details: series mostly up to 38 µM.
Replicative DNA helicase DnaB (Mycobacterium tuberculosis (strain ATCC 25618 / H37Rv)), sequence (P9WMR3 whole entry, looked up): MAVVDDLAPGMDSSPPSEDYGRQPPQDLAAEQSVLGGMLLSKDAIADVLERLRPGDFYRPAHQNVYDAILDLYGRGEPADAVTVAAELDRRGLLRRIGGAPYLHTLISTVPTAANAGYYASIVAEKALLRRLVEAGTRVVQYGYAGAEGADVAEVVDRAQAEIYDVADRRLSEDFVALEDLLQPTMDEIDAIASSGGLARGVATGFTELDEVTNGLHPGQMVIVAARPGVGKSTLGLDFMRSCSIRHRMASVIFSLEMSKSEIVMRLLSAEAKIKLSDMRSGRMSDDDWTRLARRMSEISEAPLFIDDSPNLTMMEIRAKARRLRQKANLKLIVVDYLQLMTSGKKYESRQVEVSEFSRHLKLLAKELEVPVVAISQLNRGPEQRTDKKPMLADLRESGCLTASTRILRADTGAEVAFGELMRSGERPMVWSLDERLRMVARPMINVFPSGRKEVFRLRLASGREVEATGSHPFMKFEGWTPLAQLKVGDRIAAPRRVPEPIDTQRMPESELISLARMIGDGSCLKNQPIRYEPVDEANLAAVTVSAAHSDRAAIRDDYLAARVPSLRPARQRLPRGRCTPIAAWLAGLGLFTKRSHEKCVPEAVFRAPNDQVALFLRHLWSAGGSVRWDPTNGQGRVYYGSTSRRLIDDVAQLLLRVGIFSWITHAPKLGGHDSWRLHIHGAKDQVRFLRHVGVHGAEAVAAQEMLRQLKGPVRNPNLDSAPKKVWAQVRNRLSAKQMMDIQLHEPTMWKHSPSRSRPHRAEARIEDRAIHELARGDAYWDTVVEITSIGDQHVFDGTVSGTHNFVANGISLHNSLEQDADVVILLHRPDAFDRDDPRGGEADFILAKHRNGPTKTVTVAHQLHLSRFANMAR
In the case of `OCCNC(=S)Nc1ccc2nsnc2c1`, the outcome is reported as “inactive”. In the case of `CCCCNC(=O)c1c(N)n(Cc2ccc3c(c2)OCO3)c2nc3ccccc3nc12`, the outcome is reported as “inactive”. In the case of `Cc1ccsc1C=Nc1ccc(O)cc1`, the outcome is reported as “inactive”. In the case of `C=CCn1c(N)c(C(=O)Nc2cccc(C)c2)c2nc3ccccc3nc21`, the outcome is reported as “inactive”. For `CN1/C(=C/C(=O)c2nc(S(C)(=O)=O)ncc2Cl)C(C)(C)c2ccccc21`, the outcome was “inactive”. In the case of `ONc1cccnc1-n1nc(C(F)(F)F)cc1C(F)(F)F`, the outcome is reported as “inactive”. In the case of `CCCCCn1c(N)c(C(=O)NCc2cccs2)c2nc3ccccc3nc21`, the outcome is reported as “inactive”. In the case of `O=[N+]([O-])c1cncc([N+](=O)[O-])c1Nc1cccc(O)c1`, the outcome is reported as “inactive”. `CCOc1ccc2c(c1)-c1c(ssc1=S)C(C)(C)N2` was tested, and the outcome was “inactive”.
